The supplement of paper PMC3414501
Structures can show the parent of a compound that is named as a salt. Unmarked numbers belong to inactive results.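 Rule for the calls: active = HIS4 sensitivity z-score above 5 vs DMSO controls; inactive = score 5 or below.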

What follows are molecules tested on S. cerevisiae NKY1551 his4x/his4B, sporulating (assay: HIS4 meiotic recombination assay sensitivity score (z-score vs DMSO controls); higher = stronger inhibition of sporulation/recombination, active = hit call of the paper).

First: COc1cc(C(=O)NS(=O)(=O)c2ccccc2C)ccc1Cc1cn(C)c2ccc(NC(=O)OC3CCCC3)cc12 [Zafirlukast] (stock concentration (mM, diluted 1:100): 10)
Second: COC(=O)C1=C(C)NC(C)=C(C(=O)OC2CCCN(Cc3ccccc3)C2)C1c1cccc([N+](=O)[O-])c1 (centres undefined) [Benidipine hydrochloride] (stock concentration (mM, diluted 1:100): 6)
The “HIS4 meiotic recombination assay sensitivity score” value of the first is higher: 1 for the first, -1.2 for the second.

Going from CCOC(=O)O[C@]1(C(=O)OCCl)CC[C@H]2[C@@H]3CCC4=CC(=O)C=C[C@]4(C)[C@H]3[C@@H](O)C[C@@]21C [Loteprednol etabonate] (stock concentration (mM, diluted 1:100): 10) to C[C@@H]1C[C@H]2[C@@H]3CCC4=CC(=O)C=C[C@]4(C)[C@@]3(F)[C@@H](O)C[C@]2(C)[C@H]1C(=O)CO [Desoximetasone] (stock concentration (mM, diluted 1:100): 10), the “HIS4 meiotic recombination assay sensitivity score” value falls from -0.2 to -1.12.

Compared with Nc1nc(N)nc(-c2cc(Cl)ccc2Cl)n1 [Irsogladine maleate] (stock concentration (mM, diluted 1:100): 6.9), Clc1ccc(CO/N=C(\Cn2ccnc2)c2ccc(Cl)cc2Cl)c(Cl)c1 [Oxiconazole nitrate] (stock concentration (mM, diluted 1:100): 10) is lower in “HIS4 meiotic recombination assay sensitivity score” value: -0.77 for the first, -3.02 for the second.

First: CCOC(=O)c1ccc(OC(=O)CCCCCNC(=N)N)cc1 [Gabexate mesylate] (stock concentration (mM, diluted 1:100): 7.7)
Second: CC(CCCCC(=O)Nc1ccc(C(F)(F)F)cc1)NCCc1cnc[nH]1 (centres undefined) (stock concentration (mM, diluted 1:100): 10)
The “HIS4 meiotic recombination assay sensitivity score” value of the first is higher: 2.41 for the first, -0.79 for the second.

Going from CC(C)(C)NC(=O)[C@@H]1C[C@@H]2CCCC[C@@H]2CN1C[C@@H](O)[C@H](Cc1ccccc1)NC(=O)[C@H](CC(N)=O)NC(=O)c1ccc2ccccc2n1 [Saquinavir mesylate] (stock concentration (mM, diluted 1:100): 8.8) to CC(C)(C)NC(=O)[C@@H]1CN(Cc2cccnc2)CCN1C[C@@H](O)C[C@@H](Cc1ccccc1)C(=O)N[C@H]1c2ccccc2C[C@H]1O [Indinavir sulphate] (stock concentration (mM, diluted 1:100): 8.6), the “HIS4 meiotic recombination assay sensitivity score” value rises from -1.67 to -1.36.

Compared with CO[C@H]1/C=C/O[C@@]2(C)Oc3c(C)c(O)c4c(O)c(c(/C=N/N5CCN(C6CCCC6)CC5)c(O)c4c3C2=O)NC(=O)/C(C)=C\C=C\[C@H](C)[C@H](O)[C@@H](C)[C@@H](O)[C@@H](C)[C@H](OC(C)=O)[C@@H]1C [Rifapentine] (stock concentration (mM, diluted 1:100): 10), CO[C@H]1/C=C/O[C@@]2(C)Oc3c(C)c(O)c4c(O)c(c5c(nc6cc(C)ccn65)c4c3C2=O)NC(=O)/C(C)=C\C=C\[C@H](C)[C@H](O)[C@@H](C)[C@@H](O)[C@@H](C)[C@H](OC(C)=O)[C@@H]1C [Rifaximin] (stock concentration (mM, diluted 1:100): 10) is lower in “HIS4 meiotic recombination assay sensitivity score” value: -0.69 for the first, -0.87 for the second.

Compared with C#C[C@]1(O)CC[C@H]2[C@@H]3CCc4cc(OC)ccc4[C@H]3CC[C@@]21C [Mestranol] (stock concentration (mM, diluted 1:100): 10), CC(=O)[C@@]1(O)CC[C@H]2[C@@H]3C[C@H](C)C4=CC(=O)CC[C@]4(C)[C@H]3CC[C@@]21C [Medroxyprogesterone] (stock concentration (mM, diluted 1:100): 10) is higher in “HIS4 meiotic recombination assay sensitivity score” value: -0.79 for the first, 0.24 for the second.

Going from CN(C)CC[C@@H](c1ccc(Cl)cc1)c1ccccn1 [Dexchlorpheniramine maleate] (stock concentration (mM, diluted 1:100): 7) to CC(C(=O)O)c1ccc(-c2ccccc2)c(F)c1 (centres undefined) [Flurbiprofen] (stock concentration (mM, diluted 1:100): 11.4), the “HIS4 meiotic recombination assay sensitivity score” value falls from 2.35 to -0.16.

First: COCC1=C(C(=O)OC(C)OC(=O)OC(C)C)N2C(=O)[C@@H](NC(=O)/C(=N\OC)c3csc(N)n3)[C@H]2SC1 (some centres undefined) [Cefpodoxime proxetil] (stock concentration (mM, diluted 1:100): 7.7)
Second: CC(=O)O[C@]1(C(C)=O)CC[C@H]2[C@@H]3C=C(C)C4=CC(=O)CC[C@]4(C)[C@H]3CC[C@@]21C [Megestrol acetate] (stock concentration (mM, diluted 1:100): 10)
The “HIS4 meiotic recombination assay sensitivity score” value of the first is higher: -1.5 for the first, -2.67 for the second.

Going from C[C@@H]1O[C@@H](OC[C@H]2O[C@@H](Oc3c(-c4ccc(O)c(O)c4)oc4cc(O)cc(O)c4c3=O)[C@H](O)[C@@H](O)[C@@H]2O)[C@H](O)[C@H](O)[C@H]1O [Rutin] (stock concentration (mM, diluted 1:100): 10) to CC(C)Oc1ccc2c(=O)c(-c3ccccc3)coc2c1 [Ipriflavone] (stock concentration (mM, diluted 1:100): 10), the “HIS4 meiotic recombination assay sensitivity score” value falls from -1.04 to -1.16.

Going from CC[C@@H]1C(=O)OC[C@@H]1Cc1cncn1C [Pilocarpine hydrochloride] (stock concentration (mM, diluted 1:100): 10) to O=c1n(CCCN2CCN(c3cccc(Cl)c3)CC2)nc2ccccn12 [Trazodone hydrochloride] (stock concentration (mM, diluted 1:100): 10), the “HIS4 meiotic recombination assay sensitivity score” value rises from -0.54 to -0.45.

First: CN1CCN(c2c(F)cc3c(=O)c(C(=O)O)cn4c3c2SCC4)CC1 [Rufloxacin hydrochloride] (stock concentration (mM, diluted 1:100): 10)
Second: O=C1CC[C@@H](C(=O)N2CSC[C@H]2C(=O)O)N1 [Pidotimod] (stock concentration (mM, diluted 1:100): 10)
The “HIS4 meiotic recombination assay sensitivity score” value of the first is higher: -0.04 for the first, -0.31 for the second.

Going from NC(N)=Nc1nc(CSCC/C(N)=N/S(N)(=O)=O)cs1 [Famotidine] (stock concentration (mM, diluted 1:100): 10) to Cc1[nH]c(=O)c(C#N)cc1-c1ccncc1 [Milrinone] (stock concentration (mM, diluted 1:100): 10.1), the “HIS4 meiotic recombination assay sensitivity score” value rises from -0.42 to -0.23.

In the case of CC(Oc1c(Cl)cccc1Cl)C1=NCCN1 (centres undefined) [Lofexidine hydrochloride] (stock concentration (mM, diluted 1:100): 10), the “HIS4 meiotic recombination assay sensitivity score” value was 1.48.

With O=C(CCCN1CCC(O)(c2ccc(Cl)cc2)CC1)c1ccc(F)cc1 [Haloperidol] (stock concentration (mM, diluted 1:100): 10) the “HIS4 meiotic recombination assay sensitivity score” value was 7.67 (active).
In the case of OCCOCCN1CCN(C2=Nc3ccccc3Sc3ccccc32)CC1 [Quetiapine hemifumarate] (stock concentration (mM, diluted 1:100): 7.7), the “HIS4 meiotic recombination assay sensitivity score” value was 5.3 (active).
